EPAC1 ag val: validation of human EPAC1 agonists | EPAC1 Rap1b BODIPY-GDP exchange, fluorescence | actives 1% (n = 16,000) | Potency, µM, usual class: activators; also: nearly all actives have a fitted effect of over 70% in size
EPAC2 ant val: validation of human EPAC2 antagonists | Q8WZA2 | EPAC2 Rap1B BODIPY-GDP exchange, fluorescence | Potency, µM (doses to about 112 µM), actives largely listed as inhibitors | actives 1.7% (n = 16,000) | AID 1645886; also: nearly all actives have a fitted effect of over 40% in size
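Fluorescent exchange read-out: 100 nM EPAC2 with 250 nM RAP1B–BODIPY-GDP and 50 uM GDP; BODIPY-GDP release lowers fluorescence. Read at 480/540 nm every 5 min for 30 min at room temperature; normalized to 6.5 mM cAMP.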
Hits are given with their value; – = inactive; ? = inconclusive; ! = a repeat was not active. Rows were chosen to be rich in hits. Some 2.9% of all compounds tested hit in one or more screens of this group. Calls follow the shape of the dose curve; as a rule, active = well fitted curve in the direction sought with a large enough effect; inconclusive = small, poorly fitted or top-dose-only effect, or another doubt; inactive = no such curve, though single readings can be large; an effect the other way counts as inactive or inconclusive.

SMILES	EPAC1 ag val	EPAC2 ant val
CCCN=C(N)NCCC[C@H](N)C(=O)O	–	–
COc1ccccc1-n1cc(C(=O)NCCN2Cc3ccccc3OC(c3ccsc3)C2)cn1 (centres undefined)	–	?
C[C@@H](/C=C\c1cccc(Oc2ccc(F)cc2)c1)N(O)C(N)=O	–	25.1µM
O=c1c(O)cc(C2Oc3cc(O)cc(O)c3CC2O)cc2c(C3Oc4cc(O)cc(O)c4CC3O)cc(O)c(O)c12 (centres undefined)	–	20µM
COc1ccc2ccc(=O)oc2c1CC=C(C)C	–	?
CON=C1C[C@]2(C[C@@H]3C[C@@H](C/C=C(\C)C[C@@H](C)/C=C/C=C4\CO[C@@H]5[C@H](O)C(C)=C[C@@H](C(=O)O3)[C@]45O)O2)O[C@H](/C(C)=C/C(C)C)[C@H]1C	–	?
COC(=O)c1ccc(C(=O)NCC2Cc3cc(F)cc(-c4cncnc4)c3O2)cc1 (centres undefined)	–	2.5µM
CC(=O)N[C@@H]([C@@H](O)[C@H](O)[C@H](O)CO)[C@@H](O)CC(=O)C(=O)O	–	–
C/C(=C(\CCOC(=O)c1ccccc1)SS/C(CCOC(=O)c1ccccc1)=C(/C)N(C=O)Cc1cnc(C)nc1N)N(C=O)Cc1cnc(C)nc1N	–	–
COc1ccc(Cl)cc1N1C(=O)[C@@H]2C[C@H]1CN2Cc1nc2ccccc2nc1C	–	–
COc1ccc2c(c1)OCC(Cc1ccc(OC)c(OC)c1)C2O (centres undefined)	–	?
CC(C)c1c(C(=O)NCCN2CCOCC2)cnn1-c1nccc(-c2cccs2)n1	–	–
CC(=O)N1CCC2(CCCN(c3cccc(-c4ccccc4)c3)C2)CC1	100µM	44.7µM
COc1ccc(C(=O)NCC2Cc3c(F)ccc(-c4nc(C)cnc4C)c3O2)cc1F (centres undefined)	–	?
COc1ccc(C(=O)N2CCC3(CCCN(Cc4cc(C(F)(F)F)cc(C(F)(F)F)c4)C3)CC2)cc1	–	35.5µM
CCOC(=O)N1CCN(Cc2ccc3c(c2)CN(C(=O)c2cc(-c4ccccc4)no2)CCO3)CC1	–	–
CN(C)C(=O)c1ccc(/C=C/c2ccnc3ccccc23)cc1	?	–
N[C@H](C(=O)O)[C@@H](O)c1ccc(O)c(O)c1	?	79µM
NCCC[C@H](N)CC(=O)N[C@H]1CNC(=O)[C@H]([C@H]2C[C@H](O)N=C(N)N2)NC(=O)C(=CNC(N)=O)NC(=O)[C@H](CO)NC(=O)[C@H](CO)NC1=O	–	–
COCC(=O)N1CCC2(CCCN(c3ccc(-c4ccccc4)cc3)C2)CC1	–	–
CSc1nc(C(=O)N2CCc3c(cnc(C)c3CNC(=O)c3ccc4c(c3)OCO4)C2)cs1	–	–
O=C(c1cnccn1)N1CCC[C@@]2(CCN(C(c3ccccc3)c3ccccc3)C2)C1	–	50.1µM
Cc1cc2c(c(-c3nc4ccccc4s3)c1)OC(CNC(=O)CCc1cccnc1)C2 (centres undefined)	–	?
Cc1oc(-c2ccccc2NC(=O)C2CCC2)nc1CNC(=O)c1cccc(C(F)(F)F)c1	–	–
Clc1ccccc1C(c1ccccc1)(c1ccccc1)n1ccnc1	?	11.2µM!
SMILES	EPAC1 ag val	EPAC2 ant val
CN(C)CC(C)(O)c1ccc2c(c1)CN(Cc1cn(C)c3ccccc13)CCO2 (centres undefined)	–	–
Cc1cnc(SCc2ccccn2)nc1C1CCCN(C(=O)c2cc3ccccc3oc2=O)C1 (centres undefined)	–	–
CN=C(N)NC(=O)Nc1c(C)cccc1C	–	–
N#CCCn1c(=O)c(-c2ccccc2)nc2cnc(Nc3ccccc3)nc21	–	–
CCCN1CCC(=O)N([C@H](COc2ccccc2)Cc2ccccc2)CC1	–	–
COc1cc(C)c(/C=C/C(C)=C/C=C/C(C)=C/C(=O)O)c(C)c1C	–	25µM!
CCCC(=O)O[C@]1(C(=O)COC(=O)CC)[C@@H](C)C[C@H]2[C@@H]3CCC4=CC(=O)C=C[C@]4(C)[C@@]3(F)[C@@H](O)C[C@@]21C	–	–
C[C@@H]1[C@H](O)[C@@H](C)/C=C/C=C\C=C\C=C\C=C\C=C\C=C\[C@H](O[C@@H]2O[C@H](C)[C@@H](O)[C@H](N)[C@@H]2O)C[C@@H]2O[C@](O)(C[C@@H](O)C[C@@H](O)[C@H](O)CC[C@@H](O)C[C@@H](O)CC(=O)O[C@H]1C)C[C@H](O)[C@H]2C(=O)O (stereo in doubt)	–	–
CCCc1c(OCCCOc2ccc(OCC(=O)O)cc2)ccc(CC=O)c1O	–	44.7µM
Nc1c(S(=O)(=O)O)cc(Nc2ccc(Nc3nc(Cl)nc(Nc4ccc(S(=O)(=O)O)cc4)n3)c(S(=O)(=O)O)c2)c2c1C(=O)c1ccccc1C2=O	?	79µM
CC(=O)N[C@@H](CC(=O)N[C@@H](CCC(=O)O)C(=O)O)C(=O)O	–	–
O=C(c1csnn1)N1CCC2(CC1)CN(c1cccc(-c3ccccc3)c1)C2	100µM	?
CC1(C)[C@@H](O[C@H]2O[C@H](C(=O)O)[C@@H](O)[C@H](O)[C@H]2O[C@@H]2O[C@H](C(=O)O)[C@@H](O)[C@H](O)[C@H]2O)CC[C@]2(C)[C@H]3C(=O)C=C4[C@@H]5C[C@@](C)(C(=O)O)CC[C@]5(C)CC[C@@]4(C)[C@]3(C)CC[C@@H]12	–	?
c1cncc(CNc2ccnc(-c3cccnc3)n2)c1	–	–
CC(C)(C)NC(=O)[C@H]1CN(Cc2cccnc2)CCN1C[C@@H](O)C[C@@H](Cc1ccccc1)C(=O)N[C@H]1c2ccccc2C[C@H]1O	–	25µM
O=S1(=O)CCO[C@H]2Cc3ccccc3[C@H]2N1Cc1cccc(C(F)(F)F)c1	–	28.2µM
CCC(=O)NCc1nc(-c2cccc(NC(=O)c3ccc(C)s3)c2)oc1C	–	–
COc1cccc(Nc2ncc3nc(-c4ccccc4)c(=O)n(C4CC4)c3n2)c1	–	–
CN1CCC(=C2c3ccccc3CCc3cccnc32)CC1	–	–
Cc1cnc(-n2ncc(C(=O)N(C)CCc3ccccn3)c2-c2cccs2)nc1-c1ccc(F)cc1	–	–
Cc1oc(-c2ccccc2NC(=O)c2cccnc2)nc1CNC(=O)c1ccc(N(C)C)cc1	–	–
Cc1cc(C(=O)NCc2nnc3n2CCN(Cc2ccc4c(c2)Cc2ccccc2-4)CC3)c(C)o1	–	?
CCN(CC)c1ccccc1/C=C/[n+]1ccc(CCCCI)c2ccccc21	–	56µM
CC(C(=O)O)c1cccc(Oc2ccccc2)c1 (centres undefined)	–	–
Cc1cc(CC(C)CC(C)(C)C)n(O)c(=O)c1 (centres undefined) (tested in a mixture with another compound)	–	?

Compound activity (PubChem BioAssay)
